VP16 counter: Gal4-VP16 reporter inhibition counter-screen | Potency, µM (doses to about 53.6 µM), inactives show top-dose activity, negative = inhibition, most hits filed as inhibitors | AID 2546 | Drosophila S2 Gal4-VP16 UAS-luciferase, luminescence, 20 h | 310,000 compounds, 3.5% hits;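 note: Gal4-VP16 expression switched on by copper sulfate through the metallothionein promoter; potency is the fitted concentration of half-maximal effect; % is set by controls: 0 for no effect and ±100 for the full control effect; nearly all actives have a fitted effect of over 50% in size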
Giardia killer: kills Giardia lamblia; activity change, % at 7.66 µM, hits read low; 340,000 compounds, 0.15% hits; Giardia lamblia trophozoite viability; AID 540267; in the data active = activity change below about -80%; inconclusive = between about -30% and that limit;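 note: parasites exposed to compound for two days anaerobically before the ATP read; % is set by controls: 0 for no effect and ±100 for the full control effect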
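Compounds were tested on trophozoites seeded at 100 cells/well and held 48 hrs at 37 deg C anaerobically. An ATP-based luminescent kit measured the remaining live cells.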
BCR signal inh: blocks chronic active B-cell receptor signaling; 340,000 compounds, 0.05% hits; AID 493014; Potency, µM (doses to about 46.1 µM), without a hit: at the highest dose activity change, negative = inhibition, actives largely listed as inhibitors; ABC-DLBCL IkBa-CBG/CBR reporter, luminescence ratio, 4 h; active = well fitted inhibition curve with a large enough effect in the signal ratio, with a control signal flat, not every such curve was filed as active; inconclusive = small, poorly fitted or top-dose-only effect, or effect the other way, or a change in a side signal; the % refers to the signal ratio;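 note: potency is the fitted concentration of half-maximal effect; plate controls were basal doxycycline-induced cells for no effect and cells given 10 µM MG132 for full effect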
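TMD8 human ABC-DLBCL cells with doxycycline-inducible IκBα–green luciferase fusion and unfused red luciferase, in 0.5% FBS medium; compounds up to 46 uM, 4 h at 37C. Green/red luminescence ratio, filter-overlap corrected, fitted to concentration-response curves.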
RORgamma inh: ROR gamma (mouse) transcription inhibition. Potency, µM (highest dose often 53.6 µM), for inactives: top-dose activity change, negative = inhibition, actives largely listed as inhibitors. P51450. AID 2551. 310,000 compounds, 5.4% hits. Drosophila S2 Gal4-RORgamma UAS-luciferase reporter, 20 h; note: potency is the fitted concentration of half-maximal effect; % is set by controls: 0 for no effect and ±100 for the full control effect; nearly all actives have a fitted effect of over 60% in size
Target sequence (P51450 whole entry, looked up, the tested form may be a part): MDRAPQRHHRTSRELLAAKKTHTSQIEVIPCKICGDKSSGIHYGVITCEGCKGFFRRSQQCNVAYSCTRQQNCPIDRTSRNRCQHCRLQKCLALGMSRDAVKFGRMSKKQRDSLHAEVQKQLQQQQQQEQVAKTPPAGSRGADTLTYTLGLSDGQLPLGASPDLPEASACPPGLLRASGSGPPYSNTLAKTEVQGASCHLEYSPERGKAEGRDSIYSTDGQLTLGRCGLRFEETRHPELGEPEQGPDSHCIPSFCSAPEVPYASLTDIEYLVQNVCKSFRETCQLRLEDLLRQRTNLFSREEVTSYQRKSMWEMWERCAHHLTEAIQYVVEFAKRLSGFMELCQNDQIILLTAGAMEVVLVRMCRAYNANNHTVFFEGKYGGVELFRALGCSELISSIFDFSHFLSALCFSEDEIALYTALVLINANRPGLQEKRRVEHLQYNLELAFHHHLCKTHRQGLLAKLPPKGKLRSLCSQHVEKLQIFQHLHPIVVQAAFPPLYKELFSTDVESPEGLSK
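Stably transfected Drosophila Schneider cells are the test system, with ROR gamma fused to Gal4 and luciferase under UAS control; luminescence is read after 20 hr of 700 uM copper sulfate induction at ambient temperature.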
MCF10A rerep: inducers of DNA re-replication in MCF 10A breast cells; MCF 10A DNA re-replication, Hoechst nuclear intensity, 48 h; Potency, µM (highest dose often 46.1 µM), without a hit: at the top dose activity, positive = re-replication, most hits filed as activators; 350,000 compounds, 2.9% hits; AID 624296; note: potency is the fitted concentration of half-maximal effect; % of control where 0% means no effect; nearly all actives have a fitted effect of over 50% in size
SW480 rereplic: inducers of DNA re-replication in SW480 colon cancer cells. SW480 DNA re-replication, Hoechst DNA content imaging, 48 h. Potency, µM (top dose mostly 46.1 µM), for inactives: at the highest dose re-replication activation, usual class: activators. 340,000 compounds, 1.8% hits; note: potency is the fitted concentration of half-maximal effect; % of control where 0% means no effect; nearly all actives have a fitted effect of over 55% in size
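Readout is total intensity of Hoechst-stained nuclei, excited at 405 nm and collected at 500-530 nm. Compound treatment lasted 48 hr at 37 C in 5% CO2 before staining.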
Starred values were filed as active, the others as inactive; ? = inconclusive; nt = not tested or not shown; ! = a repeat was not active; [ ] = remark or other dose. The list is not random: actives were taken first. Their share in the collection is about 8.3%. Unless noted, calls come from the whole dose curve; as a rule, active = well fitted curve in the direction sought with a large enough effect; inconclusive = small, poorly fitted or top-dose-only effect, or another doubt; inactive = no such curve, though single readings can be large; an effect the other way counts as inactive or inconclusive.

SMILES	VP16 counter	Giardia killer	BCR signal inh	RORgamma inh	MCF10A rerep	SW480 rereplic
CC(C)(C)NCC1(CO)SC(N)=NC1=O (stereo not given)	2.0%	-4.3	?	-7.7%	20.6µM*	?
O=C(NC(=S)Nc1ccccn1)c1ccc(-c2ccccc2)cc1	3.98µM*	-89.9*	?	3.16µM*	?	27.0%
Oc1cccc(Cl)c1Cl	8.8%	nt	nt	11.1%	nt	nt
C=C(C)C#N	5.3%	nt	nt	12.2%	nt	nt
N#CC(C#N)=NNc1ccc(-n2ccc(C(F)(F)F)n2)cc1	3.55µM*	12.7	?	5.01µM*	?	?
O=C(O)c1ccccc1SCC(=O)N1c2ccccc2Sc2ccccc21	14.1µM*	-15.4	-1.0%	-12.2%	?	-56.2%
Cc1cc(C)cc(N2C(=O)NC(=O)/C(=C\c3cccn3-c3ccc(Cl)cc3)C2=O)c1	?	7.3	-2.8%	?	?	0.3%[9.22 µM]
O=C1N=NC2=C1c1c3ccccc3c(O)n1CC2	3.0%	4.2	-19.5%	24.1%	-32.1%	-4.1%
On1ccccc1=S	nt	-19.4	?	nt	6.51µM*	10.3%
CC[C@H](Oc1ccc(Cl)cc1)C(=O)OC1C[C@H]2CC[C@@H](C1)N2C (stereo not given in full)	14.1%	nt	nt	-9.6%	nt	nt
CCOC(=O)Cn1cc([N+](=O)[O-])nc1[N+](=O)[O-]	12.6µM*	-21.1	?	10µM*	13.8%	23.1µM*
CC[C@H]1CC2CN3CCc4c([nH]c5cc(OC)ccc45)[C@](C(=O)OC)(C2)[C@H]13	nt	-9.8	nt	nt	?	0.731µM*
CCC(C)NC(=O)CCC(=O)OC1O[C@H]2OC3(C)CC[C@H]4[C@H](C)CCC(C1C)C24OO3 (stereo not given in full)	2.7%	5.4	?	-0.2%	?	18.4µM*
CC12CCC3c4ccc(OC(=O)N(CCCl)CCCl)cc4CCC3C1CCC2O (stereo not given)	nt	-2.7	nt	nt	20.6µM*	?
CC(C)c1cccc(O)c(=O)c1	2.82µM*!	8.7	0.3%	2µM*	8.2%	5.2%
COP(=O)(OC)OC=C(Cl)Cl	-24.5%	nt	nt	-14.1%	11.9µM*	13.3µM*
Cc1c(OCC(F)(F)F)ccnc1CS(=O)c1nc2ccccc2[nH]1 (stereo not given)	?	-12.4	?	11.2µM*!	14.6%	?
COC(=O)C1=C(c2ccc(F)cc2OCc2ccccc2)C[C@@H]2CC[C@H]1N2C(=O)NCCc1ccc(F)cc1	nt	-8.2	?	nt	?	-5.7%
Nc1ncnc2c1ncn2[C@@H]1O[C@H](COP(=O)(O)O)[C@@H](O)[C@H]1O	-18.0%	27.3	?	-26.5%	-4.3%	?
Cl.Cl.Cl.Cl.Cl.Cl.N.N.N.N.NNNNN.NNNNN.O.O.[Ru].[Ru].[Ru]	-16.9%	nt	nt	17.7%	nt	nt
CN1CCC2(CC1)N=C(c1ccc(F)cc1)C(=S)N2	0.6%	-11.0	-3.1%	12.6µM*	-2.4%	0.5%
CN1CCN(c2ncnc3nc[nH]c23)CC1	-19.6%	-13.2	3.7%	-4.2%	0.259µM*	-108.2%
CCCC(=O)O[C@@H]1[C@@H](C)[C@@]2(O)[C@@H](C=C(CO)C[C@@]3(O)C(=O)C(C)=C[C@@H]23)[C@@H]2C(C)(C)[C@]12OC(=O)CCC	-6.3%	nt	nt	11.8%	nt	nt
Cc1ccc(N/N=C/C=C/c2ccco2)cc1	nt	-12.2	nt	nt	11.6µM*	20.6µM*
CC#C[C@]1(O)CC[C@H]2C3C=C(C)C4=CC(=O)C=C[C@]4(C)[C@H]3[C@@H](O)C[C@@]21C (stereo not given in full)	2.2%	nt	nt	41.6%	nt	nt
CCCCC(C#N)(Cn1cncn1)c1ccc(Cl)cc1 (stereo not given)	-0.2%	nt	nt	31.2%	nt	nt
NC(N)=NS(=O)(=O)c1ccc(N)cc1	4.9%	18.1	7.4%	-17.6%	?	-23.1%
